CYP2C19 activ: human CYP2C19 activators, primary screen, biochemical, luminescence; Cytochrome P450 2C19 (Homo sapiens), P33261; recombinant CYP2C19, luciferin-H EGE luminescence; stronger effect = higher value; 0 = fully inhibited enzyme, 1 = untreated enzyme; activation factor at 5 µM; 96,000 tested, under 10 active;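 active = activation factor of at least 2 at 5 µM in the primary screen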;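 also: 0 = wells with 2.5 mM tranylcypromine and 1 = vehicle-only wells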
cytoskel mod: modifiers of F-actin cytoskeleton organization, primary screen, imaging, HUVEC, phalloidin staining, high-content imaging; inhibition, % at 2 µM; HUVEC TNFa F-actin phalloidin imaging; 0.18% of 91,000 active;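 active = inhibition above the batch mean plus 3 SD and confirmed as a hit by visual image inspection, cut at about 30% in these data, passing the limit was not always enough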
E-sel TNF inh: E-selectin induction blockers in HUVEC – imaging, immunofluorescence, high content, primary screen | HUVEC TNFa-induced E-selectin immunofluorescence | inhibition, % at 2 µM | 0.71% of 120,000 active;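 active = inhibition above the batch mean plus 3 SD, and confirmed as a hit on visual image review, cut at about 43% in these data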;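 also: 0% = TNF-stimulated DMSO wells and 100% = unstimulated control wells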
CYP2C9 act: human CYP2C9 activators, primary screen, biochemical, luminescence. Cytochrome P450 2C9 (Homo sapiens), P11712. recombinant CYP2C9, luciferin-H conversion; stronger effect = higher value; factor 1 = untreated enzyme, 0 = blocked. activation factor at 5 µM. 1.4% of 96,000 active;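 active = activation factor of 2 or more for CYP2C9 at a 5 µM dose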;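 also: 0 = sulfaphenazole-blocked wells and 1 = vehicle-only wells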
Target sequence (P11712 whole entry, looked up): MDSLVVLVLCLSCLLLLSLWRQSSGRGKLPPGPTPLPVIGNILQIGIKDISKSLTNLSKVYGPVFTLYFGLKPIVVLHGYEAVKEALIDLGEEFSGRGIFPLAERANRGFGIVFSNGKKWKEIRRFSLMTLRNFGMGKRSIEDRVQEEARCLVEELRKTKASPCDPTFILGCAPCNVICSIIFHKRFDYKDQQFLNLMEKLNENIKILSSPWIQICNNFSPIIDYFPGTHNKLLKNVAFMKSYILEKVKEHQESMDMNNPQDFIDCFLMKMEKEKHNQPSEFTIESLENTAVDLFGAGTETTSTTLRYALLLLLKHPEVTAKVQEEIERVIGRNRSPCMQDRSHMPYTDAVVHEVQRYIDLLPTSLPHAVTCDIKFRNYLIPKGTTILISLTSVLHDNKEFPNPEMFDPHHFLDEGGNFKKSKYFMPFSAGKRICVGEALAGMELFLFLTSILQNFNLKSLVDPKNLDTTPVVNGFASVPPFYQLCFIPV
CYP2C19 inhib: blockers of cytochrome P450 2C19 activity – biochemical, luminescence, ADME assay, primary screen | P33261 | CYP2C19 Supersomes, luciferin-H EGE luminescence, 30 min | inhibition, % at 5 µM | 21% of 96,000 active;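 active = CYP2C19 inhibition above a set limit at 5 µM in the primary screen, cut at about 50% in these data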;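 also: plate controls were negative control wells for no effect and 2.5 mM tranylcypromine positive control for full effect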
CYP2C9 inh: blockers of cytochrome P450 2C9 activity – biochemical, luminescence, ADME assay, primary screen. P11712. CYP2C9 Supersomes, luciferin-H conversion. inhibition, % at 5 µM. 20% of 96,000 active. AID 777, 2007;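 active = blocking of liver enzyme CYP2C9 beyond about 50% at 5 µM, limit read from the data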
The depositor's hits bear a star; . = no result shown. Shown are actives, neighbours in structure and some others; about 22% of the full set was active somewhere.

SMILES | CYP2C19 activ | cytoskel mod | E-sel TNF inh | CYP2C9 act | CYP2C19 inhib | CYP2C9 inh
O=C(/C=C/c1ccccc1)NC(=S)Nc1ccc(N2CCOCC2)cc1 | 0.8 | -11 | 19 | 0.8 | 17 | 25
O=C1C=C(NCc2ccc(Cl)cc2)CC(c2ccco2)C1 (stereo not drawn) | 0.1 | 0 | -8 | 0.4 | 93* | 60*
CCOc1ccc2[nH]c(=O)c(CN(Cc3cccs3)C(CC)c3nnnn3C(C)(C)CC)cc2c1 (stereo not drawn) | 0.4 | . | 45 | 0.1 | 63* | 87*
CCCC(=O)C1=C(c2ccccc2)C(C#N)(C#N)C(C#N)=C1N | 0.7 | -6 | -6 | 0.3 | 32 | 73*
O=C(NCCNS(=O)(=O)c1ccccc1)c1cc(OCC(F)(F)F)ccc1OCC(F)(F)F | 0.8 | 15 | -3 | 0.9 | 25 | 6
CN(C(=O)c1ccccn1)c1nnc(-c2ccncc2)s1 | . | -1 | 14 | . | . | .
COc1ccc(-c2coc3cc4oc(=O)cc(C)c4cc23)cc1F | 0.4 | -2 | -6 | 0.9 | 58* | 11
CC(C)Oc1cccc(C(=O)Nc2ccc(NC(=O)c3ccco3)cc2)c1 | 0.7 | 8 | . | 0.7 | 29 | 34
O=c1c(-c2nnc(SCc3ccc(Cl)cc3Cl)o2)cccn1Cc1ccccc1 | 0.2 | 8 | 31 | 0.3 | 76* | 66*
CCCn1c(C2CC(=O)N(c3ccc(C)cc3)C2)nc2ccccc21 (stereo not drawn) | 1 | 5 | 6 | 0.6 | 2 | 44
CCOC(=O)c1c(C(F)(F)C(F)(F)C(F)(F)C(F)(F)F)n[nH]c1C | 0.1 | 8 | -2 | 0.1 | 95* | 92*
CCn1c2ccccc2c2cc(NC(=O)COc3ccc(OC)cc3)ccc21 | 0.4 | -11 | 10 | 1.2 | 65* | -19
Fc1ccc(NCc2cccnc2)cc1 | 0.4 | -6 | 15 | 0.8 | 58* | 17
CCn1c(COc2ccc(C)cc2)nnc1SCC(=O)Nc1cc(OC)ccc1OC | 0.1 | 5 | 4 | 0.5 | 90* | 48
O=C(Nc1ccc(NC(=S)NC(=O)c2ccccc2Cl)cc1)c1cccc(Cl)c1 | . | -46 | 18 | . | . | .
O=C1NC(c2ccccc2)(C(F)(F)F)SC2=NCCCN12 (stereo not drawn) | 0.3 | 2 | -8 | 0.8 | 68* | 21
Clc1ccc(CSc2nnc(Cn3cnc4ccccc43)o2)cc1 | 0.5 | -5 | -13 | 0.3 | 45 | 67*
CN(CC(=O)N1CC=C(c2ccccc2)CC1)S(=O)(=O)c1ccc2c(c1)c(=O)n(C)c(=O)n2C | 0.6 | 9 | -12 | 0.6 | 38 | 36
O=C(CSc1nnc(-c2cccnc2)n1Cc1ccco1)N1CCc2ccccc21 | 0.4 | -27 | 20 | 0.6 | 56* | 36
O=C(NC1CCCCCC1)c1cccc(N2CCCC2=O)c1 | 0.4 | -3 | -7 | 0.6 | 57* | 37
CCSc1nc2c(c(=O)[nH]1)C(c1ccncc1)C(C(=O)OC(C)C)=C(C)N2 (stereo not drawn) | 0.1 | 2 | -8 | 0.4 | 90* | 57*
Cc1cc(C(=O)c2cnc(/N=C/N(C)C)s2)c(F)cc1Cl | . | . | 20 | . | . | .
CC(C)OC(=O)C1C(=O)CC(C)(O)C(C(=O)OC(C)C)C1c1ccc(F)cc1 (stereo not drawn) | 0.2 | -11 | -17 | 0.7 | 77* | 26
CC(C)c1ccc(N(CC(=O)O)S(=O)(=O)c2cccnc2)cc1 | 1.1 | 4 | . | 1 | -10 | -5
COc1cc(NC(=O)Cn2ncc(Cl)c(Cl)c2=O)c(C)cc1[N+](=O)[O-] | . | . | 83* | . | . | .
SMILES | CYP2C19 activ | cytoskel mod | E-sel TNF inh | CYP2C9 act | CYP2C19 inhib | CYP2C9 inh
Cn1c(=O)c2c(-c3ccc(C(C)(C)C)cc3)n(N3CCOCC3)cc2n(C)c1=O | 0.9 | 2 | -1 | 1.1 | 9 | -8
CS(=O)(=O)N(CC(=O)NCc1ccco1)Cc1ccc(Cl)cc1 | 0.4 | 8 | 5 | 0.7 | 58* | 34
CCN(C(=O)CSc1nnc(-c2ccc(Cl)cc2)n1C)C1CCS(=O)(=O)C1 (stereo not drawn) | . | . | 31 | . | . | .
Cc1cccc2sc(NC(=O)CN(C)S(=O)(=O)c3ccc(Br)s3)nc12 | 0.4 | -11 | 1 | 1.1 | 62* | -12
Nn1c(=O)c2ccccc2n2c(SCc3ccc(C(F)(F)F)cc3)nnc12 | 0.6 | -19 | 33 | 0.5 | 42 | 50*
Cc1cccc(NC2=C(Cl)C(=O)OC2NC(=O)c2ccccc2)c1 (stereo not drawn) | 0.6 | -10 | -3 | 0.5 | 40 | 54*
Cc1ccc(N(C)C(=O)N2CCN(S(=O)(=O)c3ccc(C)cc3)CC2)cc1 | 0.1 | . | . | 0.4 | 95* | 56*
COc1cc(C(=S)N2CCCCC2)ccc1O | 0.6 | -14 | -27 | 0.6 | 36 | 41
Cc1ccc(S(=O)(=O)Nc2ccc3c(c2)CCC3)cc1C | . | . | -11 | . | . | .
COCCCNC(=O)/C(=C\c1cccn1C)NC(=O)c1cccs1 | . | . | 0 | . | . | .
COC(=O)c1cn[nH]c1N | 1.2 | . | 14 | 1.4 | -16 | -36
O=C(c1cnc(N2CCN(c3ncccn3)CC2)c2ccccc12)N1CCN(c2ncccn2)CC1 | 0.6 | 30 | 7 | 0.4 | 42 | 64*
CCc1cc2cc3c(cc2nc1SCC(=O)Nc1nccs1)OCO3 | 1.1 | 5 | -4 | 1.1 | -8 | -9
O=c1c2cnn(-c3ccccc3)c2ncn1Cc1ccccn1 | 0.6 | -10 | -3 | 0.8 | 42 | 16
Cc1ccc(/C=N/n2c(=O)c(C(C)(C)C)nn3cnnc23)cc1 | . | . | 80* | . | . | .
COc1ccc(CCNC(=O)Cn2nnc(-c3cccs3)n2)cc1OC | 0.8 | -7 | 7 | 0.4 | 20 | 56*
CC(=O)Nc1cccc(NC(=O)C2CCCN2C(=O)Nc2ccc(C)cc2)c1 (stereo not drawn) | 1 | -7 | 9 | 0.9 | -2 | 6
CC(C)N(C(=O)CSc1nnc(CN2CCCCCC2=O)n1-c1ccccn1)C(C)C | 1 | 5 | -9 | 1.1 | -3 | -9
CCn1c(=O)cc(OCC(=O)Nc2ccc(C)cn2)c2ccccc21 | 0.8 | 7 | . | 0.7 | 17 | 25
COc1ccc(CNC(=O)c2cccc(C)c2[N+](=O)[O-])cc1 | . | . | -25 | . | . | .
CC(C)(C)C(=O)Nc1ncc(C(F)(F)F)cc1Cl | 0.8 | -14 | -15 | 1 | 17 | 0
CCOC(=O)/C=C1\SCC(=O)N1CC(=O)NC1CCCCC1 | 0.3 | 18 | 22 | 1 | 67* | 3
CCOc1ccc(-n2ccnc2SCC(=O)Nc2nnc(CC)s2)cc1 | 0.7 | . | -45 | 0.8 | 27 | 23

Screening data: PubChem, several laboratories
